Results from PubChem BioAssay AID624330 (Southern Research Specialized Biocontainment Screening …, 2012).
The whole screen tested about 340,000 compounds, of which about 2,100 (0.62%) were called active.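 The calls were made as follows: active = first-screen hits whose inhibition reached a set limit at any dose in the follow-up dose series; inconclusive = inhibition above the set first-screen limit but never retested; inactive = the rest.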 These entries were drawn from the full list. Measured potencies and affinities stand elsewhere.

These compounds were tested against Rac GTPase-activating protein 1 (Homo sapiens) (UniProt Q9H0H5) (assay: MgcRacGAP GTPase-activating activity inhibitors, confirmation, biochemical, ADP Hunter fluorescence, primary and confirmatory (AID 624330;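 also: fluorescence reports GDP produced by GAP-driven GTP hydrolysis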)). Details: MgcRacGAP-stimulated Rac1 GTP hydrolysis, at 30 µM, active compounds read high, GST-tagged Rac1 F28L mutant substrate.
Rac GTPase-activating protein 1 (Homo sapiens), sequence (Q9H0H5 whole entry, looked up): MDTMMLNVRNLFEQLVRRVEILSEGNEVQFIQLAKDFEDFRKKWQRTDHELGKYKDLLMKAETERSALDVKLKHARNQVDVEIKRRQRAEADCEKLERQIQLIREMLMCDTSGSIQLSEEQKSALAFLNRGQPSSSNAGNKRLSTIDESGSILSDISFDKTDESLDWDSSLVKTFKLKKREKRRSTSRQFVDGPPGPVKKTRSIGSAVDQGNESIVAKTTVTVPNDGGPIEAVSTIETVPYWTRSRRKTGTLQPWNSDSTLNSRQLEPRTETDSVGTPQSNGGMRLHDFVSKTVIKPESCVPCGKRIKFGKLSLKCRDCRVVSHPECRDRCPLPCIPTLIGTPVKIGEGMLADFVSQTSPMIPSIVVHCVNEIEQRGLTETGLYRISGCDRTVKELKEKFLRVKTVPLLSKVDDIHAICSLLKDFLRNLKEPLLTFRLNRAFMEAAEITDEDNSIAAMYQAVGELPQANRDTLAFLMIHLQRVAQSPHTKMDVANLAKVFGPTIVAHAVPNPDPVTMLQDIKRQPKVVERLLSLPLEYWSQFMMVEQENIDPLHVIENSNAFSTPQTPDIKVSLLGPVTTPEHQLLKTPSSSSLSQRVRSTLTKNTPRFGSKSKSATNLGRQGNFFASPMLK

inhibition, inactive:
COc1ccc(CN2C(=O)C(CC(=O)NCCCN(C)C)CC(C(=O)N(C)C)=C2C)cc1 (stereo not drawn) 12.7%
Cc1sc2ncnc(N(C)Cc3cccs3)c2c1C 10.9%
CN(CCc1ccccn1)c1ncnc2[nH]ncc12 6.58%
COc1ccc(CNC(=O)CCCn2nc([N+](=O)[O-])cc2C)cc1 9%
O=C1c2ccccc2C(=O)N1c1nc(-c2cccs2)cs1 13.9%
O=C1CCCCCCCN1Cc1ccccc1 1.03%
O=C1CCCCCN1Cc1ccccc1 3.56%
COc1ccc(NC(=O)Nc2ccon2)cc1OC 7.89%
Cc1cccc(CN2CCSCC2)c1 23.8%
CCc1ccc(S(=O)(=O)N2CCN(Cc3ccco3)CC2)cc1 6.82%
FC(F)(F)c1ccc(CN2CCN(Cc3ccco3)CC2)cc1 15.3%
COc1ccc(CN2CCN(Cc3ccco3)CC2)cc1 29.8%
Cc1ccc(S(=O)(=O)N2CCN(Cc3ccco3)CC2)c(C)c1 3.78%
COc1ccc(CN2CCN(C(=O)c3ccco3)CC2)cc1OC 11.2%
CCCc1ccc(S(=O)(=O)N2CCN(Cc3ccco3)CC2)cc1 8.89%
COc1cc(OC)c(OC)cc1CN1CCN(Cc2ccco2)CC1 20.1%
CCc1sc(C(=O)NCCCN2CCCC2=O)cc1Br -10%
Cc1ccc(C)c(S(=O)(=O)N2CCN(C(=O)CSc3ccccc3)CC2)c1 8.52%
CC(Sc1nnc(-c2ccncc2)n1C)C(=O)NCC1CCCO1 (stereo not drawn) 1.73%
CN(C)CCOC(=O)CC12CC3CC(C1)CC(CC(=O)OCCN(C)C)(C3)C2 5.06%
COc1cccc(CNC(=O)c2ccc(S(=O)(=O)N3CCCCC3)cc2)c1 9.59%
Cc1ccc(S(=O)(=O)Nc2cc(=O)[nH]c(SCC(=O)Nc3ccccc3C(F)(F)F)n2)cc1 5.86%
CCOC(=O)CC(NC(=O)CCc1c(C)nc2nc(C)nn2c1C)c1ccc(OC(C)C)cc1 (stereo not drawn) 8.74%
CCOc1ccc(C(N)=O)cc1OC -0.9%
CCOc1ccc(C(=O)O)cc1OC 5.02%
CCCOc1ccc(N)cc1N 18.7%
CCN(CC)Cc1cc(C(C)=O)ccc1OCC(C)C -0.12%
COc1ccc2[nH]c3c(c2c1)CCN1C(=O)C(CC(=O)NCCC2=CCCCC2)C[C@H](C(=O)N2CCCCC2)[C@@]31CCc1ccccc1 (stereo partly drawn) 3.14%
CCc1nc(N)c(C#N)c(-c2ccc(F)cc2)c1C 16%
O=C(Nc1ccc(C(F)(F)F)cc1)C1CC(=O)N(c2ccc3c(c2)OCCO3)C1 (stereo not drawn) 11.2%
O=C(COC(=O)c1ccccc1O)Nc1ccc(OC(F)F)cc1 6.22%
[O-]/C(=C(\C(=S)Nc1cccc2ccccc12)[n+]1ccccc1)c1ccc(OC(F)F)cc1 8.46%
Cc1ccc(S(=O)(=O)C2CCCCC2=O)cc1 (stereo not drawn) 12.8%
Nc1ccc(CCC(=O)N2CCCC2)cc1 3.67%
O=[N+]([O-])c1cccc(/C=N/NS(=O)(=O)c2ccccc2)c1 3.56%
CCN(CC)c1ccc(/C=N/NS(=O)(=O)c2cccc([N+](=O)[O-])c2)cc1 23.2%
Cc1c(Cl)c([N+](=O)[O-])nn1Cc1ccc(C(=O)N/N=C\c2ccccn2)o1 3.44%
O=C(CNC(=O)c1cccc(F)c1)N/N=C/c1cccc([N+](=O)[O-])c1 4.45%
Cc1ccc(S(=O)(=O)N/N=C/c2ccc(O)c(O)c2)cc1[N+](=O)[O-] 30.2%
COc1cc(/C=N/NS(=O)(=O)c2ccc(C)c([N+](=O)[O-])c2)cc([N+](=O)[O-])c1O 22.1%
Cc1c(Cl)c([N+](=O)[O-])nn1Cc1ccc(C(=O)N/N=C\c2cccc(Br)c2)o1 6.83%
COc1cc(/C=N/NC(=O)c2cccc([N+](=O)[O-])c2)cc(OC)c1O 6.29%
O=C(C1CCN(S(=O)(=O)N2CCCCC2)CC1)N1CCCCC1 6.28%
CC1=C(C(=O)N2CCCC(CCC(=O)NCc3ccc(F)c(F)c3)C2)OCCO1 (stereo not drawn) 6.22%
COc1ccc(/C=N/NC(=O)c2cccc([N+](=O)[O-])c2)cc1O 8.06%
COc1ccc(/C=N/NC(=O)c2cccc([N+](=O)[O-])c2)cc1OC 7.73%
Cc1cccc(NC(=O)CSc2nnc(CNC(=O)c3cccs3)o2)c1C 8.9%
CC(C)NC(=O)CSCc1c(F)cccc1Cl 9.25%
Oc1ccc(-c2nc3ncccn3c2Nc2ccc3c(c2)OCCO3)cc1 11.9%
Cc1cccc(Nc2c(-c3ccc(N4CCOCC4)cc3)nc3ncccn23)c1 7.86%
Oc1ccc(-c2nc3ccccn3c2NCc2ccc3c(c2)OCO3)cc1 24.6%
Cc1ccn2c(NCc3ccc4c(c3)OCO4)c(-c3ccc(O)cc3)nc2c1 15.5%
Cc1ccc(-c2nc3ccccn3c2NCc2ccc3c(c2)OCO3)cc1 11.7%
Cc1ccc(-c2nc3cnccn3c2Nc2ccc3c(c2)OCO3)cc1 24.2%
S=C1NC[C@H](CC2CCCCC2)N1CC1CCCCC1 5.21%
COc1c(C)cc(C(=O)C2CCCN(Cc3cccc4nccnc34)C2)cc1C (stereo not drawn) 5.94%
CCCNC(=O)Nc1nnc(C2CC2)s1 2.83%
Cc1ccc(C(=O)NCCc2ccccc2)cc1S(=O)(=O)N1CCOCC1 1.5%
CCCN(CCC)CCNC(=O)c1cc2c(-c3ccc(Cl)cc3)nn(C)c2s1 31.8%
CCN(CC)CCCNC(=O)c1cc2c(-c3ccc(Cl)cc3)nn(C)c2s1 15.3%
CCOc1ccc(-c2nnc(SCC(=O)O)n2Cc2ccccc2)cc1 8.65%
COc1ccc(C)cc1NC(=O)CNC(c1ccccc1)c1ccccc1 1.89%
COc1ccc(C)cc1NC(=O)C(NCC1CCCO1)c1ccccc1 (stereo not drawn) 6.45%
